Measured values: PubChem BioAssay (Tox21)
Where “and” joins values, the source holds several entries; their conditions need not be identical. Identical values can stand only once. Results filed as inconclusive are left out. Calls of active or inactive are those of the source. Unless noted, calls follow the shape of the dose curve; as a rule, active = well fitted curve in the direction sought with a large enough effect in the repeat runs; inconclusive = weak or mixed curves; inactive = no such curve, though single readings can be large; an effect the other way counts as inactive or inconclusive.

Experiments:
[1] = qHTS assay for small molecule agonists of the p53 signaling pathway (AID 651631; calls by dose curve; also: nearly all actives have a fitted effect of over 15% in size; also: potency is read from the fitted curve at half-maximal effect)
How it was run: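 HCT-116 p53RE-bla reporter line, 16 h compound treatment at 37 °C, then fluorescence after 2 h with B/G FRET substrate.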

[2] = qHTS assay for small molecules that induce genotoxicity in human embryonic kidney cells expressing luciferase-tagged ATAD5 (AID 651632); also: nearly all actives have a fitted effect of over 15% in size
How it was run: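 HEK293T cells carrying a luciferase reporter tagged to ATAD5 were exposed to compound or DMSO vehicle for 16 hr at 37C, 5% CO2. Amplite was added, and after 30 min at room temperature luciferase activity was read as a marker of ATAD5 induction.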

[3] = qHTS assay for small molecule agonists of the p53 signaling pathway - cell viability (AID 651633; calls by dose curve;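 also: p53RE-bla HCT reporter cells with a stable beta-lactamase p53 reporter; series mostly up to about 83 µM; nearly all actives have a fitted effect of over 30% in size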)
How it was run: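 p53RE-bla cells were treated with compound for 16 hours at 37 C. Cytotoxicity was then measured as CellTiter-Glo luminescence after 30 min at room temperature.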

[4] = qHTS assay for small molecules that induce genotoxicity in human embryonic kidney cells expressing luciferase-tagged ATAD5 - cell viability (AID 651634; calls by dose curve; also: nearly all actives have a fitted effect of over 25% in size)
How it was run: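 HEK293T cells expressing luciferase-tagged ATAD5 were exposed to compound or DMSO for 15.5 hr at 37C, 5% CO2. Viability was then read as live-cell protease activity by CellTiter-Fluor fluorescence after 30 min at 37C.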

[5] = qHTS assay for small molecule disruptors of the mitochondrial membrane potential - cell viability (AID 720634; calls by dose curve;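 also: human HepG2 liver cancer cells; series mostly up to about 83 µM; nearly all actives have a fitted effect of over 20% in size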)
How it was run: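 HepG2 cells seeded overnight at 37 C, then exposed to compound or DMSO for 1 hr at 37 C, 5% CO2. m-MPI dye added, then CellTiter-Glo for 30 min at room temperature; viability read as ATP luminescence.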

[6] = qHTS assay for small molecule disruptors of the mitochondrial membrane potential (AID 720635); also: potency is read from the fitted curve at half-maximal effect
How it was run: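 HepG2 cells exposed to compound 1 hr at 37C, then Mito-MPS dye 30 min. Ratio read of aggregate (540/590 nm) versus monomer (490/535 nm) fluorescence.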

[7] = qHTS assay to test for compound auto fluorescence at 590 nm (red) in HepG2 cells (AID 720674)
How it was run: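 Fluorescence at 590 nm emission following 540 nm excitation was recorded from HepG2 wells one hour after compound transfer, with DMSO-only wells as vehicle and Rose Bengal sodium equivalency as the scale.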

[8] = qHTS assay to test for compound auto fluorescence at 535 nm (green) in HepG2 cells (AID 720675)
[9] = qHTS assay to test for compound auto fluorescence at 460 nm (blue) in HEK293 cells (AID 720678)
How it was run: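 Auto fluorescence in the blue band was quantified as triamterene equivalency. HEK293 cells were seeded at 2,000/well, dosed after a 4-5 hr attachment, and kept overnight at 37C before the 405/460 nm reading.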

[10] = qHTS assay to test for compound auto fluorescence at 590 nm (red) in HEK293 cells (AID 720679)
How it was run: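 Autofluorescence equivalency to Rose Bengal sodium, 540/590nm, in HEK293 cells exposed overnight to 23 nL compound per well.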

[11] = qHTS assay to test for compound auto fluorescence at 535 nm (green) in HEK293 cells (AID 720680)
[12] = qHTS assay to test for compound auto fluorescence at 460 nm (blue) in HEK293 cell free culture (AID 720681)
How it was run: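 Compounds were added to cell-free DMEM with 10% FBS and fluorescence read directly. The blue channel used 405 nm excitation and 460 nm emission, with triamterene as the reference fluorophore.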

[13] = qHTS assay to test for compound auto fluorescence at 535 nm (green) in HEK293 cell free culture (AID 720682)
How it was run: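 Steps: dispense DMEM/10% FBS into empty wells; pin in compound or DMSO; measure fluorescence at 485/535 nm. Values are fluorescein equivalents.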

[14] = qHTS assay to test for compound auto fluorescence at 590 nm (red) in HEK293 cell free culture (AID 720683)
How it was run: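 Cell-free wells of DMEM with 10% FBS received compound, and intrinsic fluorescence was read at excitation/emission 540/590 nm. Values expressed as equivalence to Rose Bengal sodium.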

[15] = qHTS assay to test for compound auto fluorescence at 460 nm (blue) in HepG2 cell free culture (AID 720685)
How it was run: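 Compound (23 nL) or DMSO pinned into cell-free MEM with 10% FBS; blue fluorescence read at 405/460 nm excitation/emission, expressed as auto-fluorescence equivalency to triamterene.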

[16] = qHTS assay to test for compound auto fluorescence at 535 nm (green) in HepG2 cell free culture (AID 720686)
[17] = qHTS assay to test for compound auto fluorescence at 460 nm (blue) in HepG2 cells (AID 720687)
How it was run: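 HepG2 cells in MEM with 10% FBS, attached overnight at 37 C, were exposed to compound or DMSO for 1 hr at 37 C, 5% CO2. Blue fluorescence was read at 405/460 nm, with triamterene as reference fluorophore.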

[18] = target: Glucocorticoid receptor (Homo sapiens) (UniProt P04150); assay: qHTS assay to identify small molecule agonists of the glucocorticoid receptor (GR) signaling pathway (AID 720691; active = well fitted activation curve with a large enough effect in the signal ratio in the repeat runs, not every such curve was filed as active; the % refers to the signal ratio)
How it was run: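 GR-bla HeLa cells (beta-lactamase reporter under glucocorticoid response element) were plated 4 h at 37 C/5% CO2, given compounds in DMSO, and incubated 18 h at 37 C. LiveBLAzer B/G FRET substrate was added for 2 h at room temperature, then fluorescence intensity read.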

[19] = target: Glucocorticoid receptor (Homo sapiens) (UniProt P04150); assay: qHTS assay to identify small molecule antagonists of the glucocorticoid receptor (GR) signaling pathway (AID 720692; active = well fitted inhibition curve with a large enough effect in the signal ratio in the repeat runs, not every such curve was filed as active; the % refers to the signal ratio)
How it was run: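 GR-bla HeLa cells (beta-lactamase reporter under glucocorticoid response element) were pre-plated 4 h at 37 C, treated with compounds plus 5 nM dexamethasone (final) for 18 h, then read by LiveBLAzer B/G FRET fluorescence after 2 h.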

[20] = qHTS assay to test for compound auto fluorescence at 590 nm (red) in HepG2 cell free culture (AID 720684)
How it was run: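 Compounds are added to culture medium (MEM, 10% FBS) lacking cells, then fluorescence is read at excitation 540 nm, emission 590 nm, with Rose Bengal sodium as the equivalency standard.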
% is scaled to controls: 0 for no effect and ±100 for the full control effect.

Chain of Glucocorticoid receptor (Homo sapiens) (P04150 whole entry, looked up): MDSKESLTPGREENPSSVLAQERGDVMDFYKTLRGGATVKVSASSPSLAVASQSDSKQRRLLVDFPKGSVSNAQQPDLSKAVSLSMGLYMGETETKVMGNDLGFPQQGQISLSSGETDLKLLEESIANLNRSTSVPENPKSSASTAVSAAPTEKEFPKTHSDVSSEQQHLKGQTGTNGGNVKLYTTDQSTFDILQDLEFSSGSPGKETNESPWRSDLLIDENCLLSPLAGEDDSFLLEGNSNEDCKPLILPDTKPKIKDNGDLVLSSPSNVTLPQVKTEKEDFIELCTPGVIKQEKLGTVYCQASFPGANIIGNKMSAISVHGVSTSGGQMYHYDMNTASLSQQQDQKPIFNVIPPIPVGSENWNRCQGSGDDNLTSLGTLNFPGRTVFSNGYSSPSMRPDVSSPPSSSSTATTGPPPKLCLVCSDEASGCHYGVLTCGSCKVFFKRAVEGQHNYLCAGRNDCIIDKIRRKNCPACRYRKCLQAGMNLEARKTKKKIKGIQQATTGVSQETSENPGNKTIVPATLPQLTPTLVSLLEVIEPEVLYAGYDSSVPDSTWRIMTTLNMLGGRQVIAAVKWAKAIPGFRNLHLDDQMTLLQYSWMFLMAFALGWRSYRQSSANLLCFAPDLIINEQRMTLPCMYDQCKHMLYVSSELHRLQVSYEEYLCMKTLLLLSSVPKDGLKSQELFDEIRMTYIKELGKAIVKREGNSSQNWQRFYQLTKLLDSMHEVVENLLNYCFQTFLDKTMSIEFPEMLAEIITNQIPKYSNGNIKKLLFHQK

CC1=CC(C)C(C=O)C(C)C1 (centres undefined)
inactive: Potency [1] | Potency [2] | Potency [3] | Potency [4] | Potency [5] | Potency [6] | outcome [7] | outcome [8] | Potency [9] | outcome [10] | outcome [11] | Potency [12] | outcome [13] | outcome [14] | Potency [15] | outcome [16] | Potency [17] | Potency [18] | Potency [19]

CC(O)CN(CCCN(C)C)CCCN(C)C (centres undefined)
inactive: Potency [1] | Potency [2] | Potency [3] | Potency [4] | Potency [5] | Potency [6] | outcome [7] | outcome [8] | Potency [9] | outcome [10] | outcome [11] | Potency [12] | outcome [13] | outcome [14] | outcome [20] | Potency [15] | outcome [16] | Potency [18]

CC12CCC(CC1=O)C2(C)C (centres undefined)
inactive: Potency [1] | Potency [2] | Potency [3] | Potency [4] | Potency [5] | Potency [6] | outcome [7] | outcome [8] | Potency [9] | outcome [10] | outcome [11] | outcome [13] | outcome [14] | Potency [15] | outcome [16] | Potency [17] | Potency [18] | Potency [19]

Nc1nc(F)nc2c1ncn2[C@@H]1O[C@H](CO)[C@@H](O)[C@@H]1O
active: Potency [1] 13.3 µM and 8.41 µM
inactive: Potency [2] | Potency [3] | Potency [4] | Potency [5] | Potency [6] | outcome [7] | outcome [8] | Potency [9] | outcome [10] | outcome [11] | Potency [12] | outcome [13] | outcome [14] | Potency [15] | outcome [16] | Potency [17] | Potency [18] | Potency [19]

N[C@@H](CS)C(=O)O
active: Potency [6] 27.7 µM
inactive: Potency [1] | Potency [2] | Potency [3] | Potency [4] | Potency [5] | outcome [7] | outcome [8] | outcome [10] | Potency [12] | outcome [13] | outcome [14] | outcome [20] | Potency [15] | outcome [16] | Potency [17]

O=C1OC(=O)c2cc([N+](=O)[O-])ccc21
inactive: Potency [1] | Potency [2] | Potency [3] | Potency [4] | Potency [5] | Potency [6] | outcome [7] | outcome [8] | Potency [9] | outcome [10] | outcome [11] | Potency [12] | outcome [13] | outcome [14] | Potency [15] | outcome [16] | Potency [18] | Potency [19]

COC(=O)CCCC(=O)O
inactive: Potency [1] | Potency [2] | Potency [3] | Potency [4] | Potency [5] | outcome [7] | outcome [8] | Potency [9] | outcome [10] | outcome [11] | Potency [12] | outcome [13] | outcome [14] | outcome [20] | Potency [15] | outcome [16] | Potency [17] | Potency [18]

CC(C=O)Cc1ccc(C(C)C)cc1 (centres undefined)
inactive: Potency [1] | Potency [2] | Potency [3] | Potency [4] | Potency [5] | outcome [7] | outcome [8] | Potency [9] | outcome [10] | outcome [11] | Potency [12] | outcome [13] | outcome [14] | outcome [20] | Potency [15] | outcome [16] | Potency [17] | Potency [18] | Potency [19]

C=CCOc1nc(OCC=C)nc(OCC=C)n1
inactive: Potency [1] | Potency [2] | Potency [3] | Potency [4] | Potency [5] | outcome [7] | outcome [8] | Potency [9] | outcome [10] | outcome [11] | Potency [12] | outcome [13] | outcome [14] | outcome [20] | Potency [15] | outcome [16] | Potency [18] | Potency [19]

CO[Si](OC)(OC)OC
inactive: Potency [1] | Potency [2] | Potency [3] | Potency [4] | Potency [5] | outcome [7] | outcome [8] | Potency [9] | outcome [10] | outcome [11] | Potency [12] | outcome [13] | outcome [14] | outcome [20] | Potency [15] | outcome [16] | Potency [17] | Potency [18] | Potency [19]

CN(C)CCn1nnnc1SCC1=C(C(=O)O)N2C(=O)[C@@H](NC(=O)Cc3csc(N)n3)[C@H]2SC1
inactive: Potency [1] | Potency [2] | Potency [3] | Potency [4] | Potency [5] | fluorescence, relative to Rose Bengal [7] -0.434% [at 18.6 µM] | fluorescence, % of fluorescein control [8] -0.0016% [at 18.6 µM] | fluorescence, % of triamterene [9] 0.477% [at 18.6 µM] | fluorescence, % of fluorescent control [10] -0.137% [at 18.6 µM] | fluorescence, % of fluorescein [11] 0.129% [at 18.6 µM] | fluorescence, % of fluorescent control [12] 0.443% [at 18.6 µM] | activity change [13] 0.0595% [at 18.6 µM] | fluorescence, % of fluorescent control [14] 0.0008% [at 18.6 µM] | fluorescence, % of Rose Bengal [20] 0.544% [at 18.6 µM] | fluorescence, % of fluorescent control [15] 0.31% [at 18.6 µM] | fluorescence, % of fluorescein control [16] 0.0098% [at 18.6 µM] | Potency [18] | Potency [19]

CCCCCCOC(=O)c1ccccc1O
inactive: Potency [1] | Potency [2] | Potency [3] | Potency [4] | Potency [5] | outcome [7] | outcome [8] | Potency [9] | outcome [10] | outcome [11] | Potency [12] | outcome [13] | outcome [14] | outcome [20] | Potency [15] | outcome [16] | Potency [17] | Potency [18] | Potency [19]

COc1cc(O)cc(O)c1
inactive: Potency [1] | Potency [2] | Potency [3] | Potency [4] | Potency [5] | outcome [7] | outcome [8] | Potency [9] | outcome [10] | outcome [11] | Potency [12] | outcome [13] | outcome [14] | outcome [20] | Potency [15] | outcome [16] | Potency [17]

COC[C@H](c1ccc(C(F)(F)F)cc1)N1CCN(C2(C)CCN(C(=O)c3c(C)ncnc3C)CC2)C[C@H]1C
inactive: Potency [1] | Potency [2] | Potency [3] | Potency [4] | Potency [5] | outcome [7] | outcome [8] | Potency [9] | outcome [10] | outcome [11] | Potency [12] | outcome [13] | outcome [14] | outcome [20] | Potency [15] | outcome [16] | Potency [17] | Potency [18] | Potency [19]

Cc1ncc(CSSCc2cnc(C)c(O)c2CO)c(CO)c1O
inactive: Potency [1] | Potency [2] | Potency [3] | Potency [4] | Potency [5] | outcome [7] | outcome [8] | Potency [9] | outcome [10] | outcome [11] | Potency [12] | outcome [13] | outcome [14] | outcome [20] | Potency [15] | outcome [16] | Potency [17] | Potency [18] | Potency [19]
